Reference: PubChem BioAssay AID2016 (NMMLSC, 2009)
In all, about 330,000 compounds went through this assay and about 1,700 (0.52%) were called active.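 The calls were made as follows: active = GFP response versus DMSO above a set limit, roughly screen mean plus 3 SD (cut at about 180% in these data); inconclusive = fewer than 70 cells counted for a yeast strain; inactive = the rest.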 This excerpt belongs to a sample that is enriched for actives.

Experiment: TOR pathway GLN3 branch reporter MEP2-GFP changes – S. cerevisiae, multiplex flow cytometry, MLPCN library, primary screen (AID 2016);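 also: median GFP fluorescence of the barcode-gated MEP2-GFP cells per well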
Conditions: S. cerevisiae MEP2-GFP strain, 3 h, at 10 µM, active compounds read high, 100% = DMSO control level

SMILES	GFP response vs DMSO
O=S(=O)(Nc1ncccn1)c1ccc(NS(=O)(=O)c2cccc(Cl)c2Cl)cc1	103% (inactive)
COc1ccc(S(=O)(=O)NCC(c2ccco2)N2CCOCC2)cc1 (configuration not stated)	97.3% (inactive)
CCc1noc(C)c1C(=O)NNC(=O)c1ccc(F)cc1	100% (inactive)
O=C(Nc1ccc(Br)c2cccnc12)c1ccc(Cn2cc([N+](=O)[O-])cn2)o1	97.1% (inactive)
CCCN1C(=O)C(NC(C)=O)c2cc(OC)ccc21 (configuration not stated)	107% (inactive)
CN(CCO)Cc1csc2ccc(Br)cc12	112% (inactive)
COc1ccccc1OCCNc1cc(N2CCOCC2)ccc1[N+](=O)[O-]	106% (inactive)
CNC(=O)Nc1cc(C(C)(C)C)no1	107% (inactive)
CCn1c(C)nc2c1C(=O)c1ccccc1C2=O	93.7% (inactive)
CCc1ccccc1OCC(=O)Nc1ccc2c(c1)OCCO2	366% [may fluoresce violet] (active)
COc1cc(CO)c(C2(CO)CCCC2)cc1OC	101% (inactive)
COc1ccc(C)cc1NC(=O)CN(C)S(=O)(=O)c1ccc2c(c1)n(C)c(=O)c(=O)n2C	110% (inactive)
CSc1nc2nc3c(c(=O)n2[nH]1)CCC3	95.3% (inactive)
CC(NCC(=O)Nc1cc(Cl)cc(Cl)c1)c1ccccc1 (configuration not stated)	91.3% (inactive)
CCN(CC)Cc1cc(C(C)=O)ccc1O	103% (inactive)
COc1ccc(C(=O)NCCSc2ccccc2C)cc1	99.7% (inactive)
COc1ccc2sc(-c3ccc(N(C)C)cc3)c(C#CCO)c2c1	180% [may fluoresce violet] (active)
CC(C)CC(CO)N1CCN(C(=O)c2ccc(Cl)cc2Cl)CCC1=O (configuration not stated)	96.1% (inactive)
Cc1cc(C)n(-c2ccc(NC(=O)C3CCCCN3C(=O)c3cccs3)cc2)n1 (configuration not stated)	92.9% (inactive)
Cc1oc(-c2ccccc2F)nc1CS(=O)CC(=O)NCCN1CCCCC1C (configuration not stated)	103% (inactive)
O=C(c1cccc(Cl)c1)N1CCN(Cc2ccccc2)CC1	110% (inactive)
COCCN1C2=C(COC(C)(C)C2)C(=S)NC1c1ccccc1 (configuration not stated)	234% (active)

SMILES	GFP response vs DMSO
Cc1ccc(C(=O)Nc2c(C#N)c(C)c(C)n2Cc2ccccc2)cc1	364% [may fluoresce violet] (active)
Cc1cc(C)cc(N(CC(=O)NC2CCCC2)C(=O)CCC(=O)Nc2cc(C)on2)c1	327% [may fluoresce violet] (active)
CCOC(=O)C1CCN(C(=O)Cc2c(C(=O)O)[nH]c3ccccc23)CC1	105% (inactive)
CCc1ccccc1S(=O)(=O)Cc1ccc(C(=O)NCCc2ccccc2)o1	109% (inactive)
O=C(Nc1ccccc1)c1ccc2nsnc2c1	100% (inactive)
COc1ccc(-c2c(C(C)=O)c(C)nc3sc4c(=O)n(-c5ccc(C)cc5)nnc4c23)cc1	105% (inactive)
COc1ccc(C(=O)NC2CC2)cc1OC1CCN(Cc2ccc(SC)cc2)CC1	112% (inactive)
O=C(COc1ccc(Cl)cc1)Nc1ccccc1CO	98.3% (inactive)
CC1CC(C)CN(CCCNC(=O)c2csc3c2CCCCC3)C1 (configuration not stated)	103% (inactive)
Cc1cccc(NC(=O)N2CCCCCC2)c1C	98.3% (inactive)
Cn1c(=O)n(C)c(=O)n(CC(=O)N2CCCCC2)c1=O	95.9% (inactive)
COc1ccc(/C=N/Nc2ncnc3sc4c(c23)CCCC4)cc1O	106% (inactive)
Cc1ccc(OCC(=O)Nc2ccc(N3CCN(C(=O)c4ccco4)CC3)cc2)c(C)c1	229% [may fluoresce violet] (active)
C#CCOCCOCCOCCNc1nc(N2CCN(C(=O)C(Cc3ccc(O)cc3)n3cc(C(N)CC(C)C)nn3)CC2)nc(N2CCN(C(=O)C(Cc3ccc(O)cc3)n3cc(C(N)C(C)CC)nn3)CC2)n1 (configuration not stated)	93.7% (inactive)
COc1ccc(CN2CCCC(N3CCc4ccccc4C3)C2)c(O)c1 (configuration not stated)	104% (inactive)
Cc1cc(=O)oc2c3c(cc(OCC(=O)NCc4ccccn4)c12)OC(C)(C)CC3	100% (inactive)
O=C(CSc1nnc(-c2ccncc2)n1-c1ccc(Cl)cc1)Nc1ccc(C(=O)O)cc1	101% (inactive)
C=CCc1cccc(/C=N/NC(=O)COc2ccc(-n3cnnn3)cc2)c1O	102% (inactive)
Cc1c(C(=O)Nc2cccc(-c3nnc4n3CCCCC4)c2)oc2ccccc12	104% (inactive)
CNS(=O)(=O)c1cccc(C(=O)NC2CCCc3ccccc32)c1 (configuration not stated)	102% (inactive)
CC1CC(=S)Nc2ccccc2N1Cc1ccccc1 (configuration not stated)	98.4% (inactive)
O=C1C2N=NN(CC(=O)N3N=C(c4cccc5ccccc45)CC3c3ccccc3)C2C(=O)N1c1ccccc1 (configuration not stated)	299% [may fluoresce violet] (active)

SMILES	GFP response vs DMSO
O=C(NCC(F)(F)F)Nc1nnc(C(F)(F)F)s1	90.6% (inactive)
Cc1ccc(C2Nc3cccc4cccc(c34)N2)cc1	110% (inactive)
COc1ccccc1C(=O)COC(=O)COc1ccc(C#N)cc1	114% (inactive)
Fc1ccc(/C=N/Nc2nc(-c3cccnc3)nc3ccccc23)cc1	195% (active)
C=CC[C@@H](Cc1ccc(F)cc1)C(=O)OC[C@H]1CCCN1C(=O)[C@H](CC=C)CC(=O)N(CCO)Cc1ccccc1	103% (inactive)
COc1cc(C)c(Cl)cc1S(=O)(=O)n1ccnc1	92% (inactive)
Nc1c(-c2ccccc2)nnn1Cc1ccccc1	96.3% (inactive)
O=C1c2ccccc2NC(c2ccc(-c3cccc(Cl)c3)o2)N1O (configuration not stated)	103% (inactive)
CCOc1ncccc1C(=O)OCc1cn2cc(Cl)ccc2n1	561% [may fluoresce violet] (active)
O=C(COc1ccc(-n2cnnn2)cc1)Nc1ccccc1Cl	240% [may fluoresce violet] (active)
CCN(CC(=O)NCc1cccs1)C(=O)c1ccc(OC)c(S(=O)(=O)N2CCOCC2)c1	96% (inactive)
COc1ccc(CNC(=O)CCn2cccc2)cc1	94.3% (inactive)
O=C(Cc1cccs1)N(CC1CCCO1)C1(C(=O)NC2CCCCC2)CCCCC1 (configuration not stated)	88.4% (inactive)
O=C(Cn1[nH]c(=O)c2ccccc2c1=O)Nc1cccc(-c2nnc3n2CCCCC3)c1	224% [may fluoresce violet] (active)
Cc1ccc2sc(N(CCN(C)C)C(=O)/C=C/c3cccs3)nc2c1C	253% [may fluoresce violet] (active)
CSc1ncccc1C(=O)NCc1ccccc1Cl	107% (inactive)
COC(=O)/C(=C\Nc1ccccc1)NC(=O)c1ccc(Cl)cc1Cl	91.1% (inactive)
Cc1ccc2nc3c(cc(C(=O)NCCc4ccccc4)c(=N)n3CC3CCCO3)c(=O)n2c1 (configuration not stated)	238% [may fluoresce violet] (active)
CC1CCN(S(=O)(=O)c2nnc(NC(=O)COc3ccccc3F)s2)CC1	98.5% (inactive)
COCCNc1nc2nonc2nc1N1CCCC1c1nccs1 (configuration not stated)	90.4% (inactive)
COC(=O)c1ccc(-c2noc(CN(Cc3ccccn3)CC3CCCO3)n2)cc1 (configuration not stated)	102% (inactive)
CC(=O)C12CC(C)=C(C)CC1CC1C3CCC4=CC(=O)CCC4(C)C3CCC12C (configuration not stated)	101% (inactive)

SMILES	GFP response vs DMSO
O=C(Nc1cccnc1Cl)c1cc(-c2cccc(Cl)c2)on1	103% (inactive)
Cc1nccn1CC(=O)N/N=C/c1ccc(O)c(O)c1	105% (inactive)
CCOc1ccc(C(C(=O)NCCOC)N(CCOC)C(=O)CCC(=O)Nc2ccccn2)cc1 (configuration not stated)	296% [may fluoresce violet] (active)
Cc1cccc(C)c1NC(=O)c1ccc(CN2CCc3ccccc3C2)cc1	101% (inactive)
Cc1ccc(S(=O)(=O)c2nnn3c2nc(N2CCN(c4ccccn4)CC2)c2ccccc23)cc1	112% (inactive)
O=C(C(Cc1ccccc1)n1cccc1)N1CCN(C2CCCCC2)CC1 (configuration not stated)	96.8% (inactive)
CCc1ccc(OCC2c3cc(OC)c(OC)cc3CCN2C(C)=O)cc1 (configuration not stated)	269% [may fluoresce violet] (active)
CCOC(=O)N1CCN(C(=O)COc2ccc(Cl)cc2C)CC1	184% [may fluoresce violet] (active)
Cc1cc(C)c(C(N)=O)c(Cl)n1	104% (inactive)
O=C(CCC(=O)N1CCN(S(=O)(=O)c2ccccc2)CC1)NC1CCCc2ccccc21 (configuration not stated)	108% (inactive)
COc1cc(CCC(=O)Nc2ccncc2Cl)cc(OC)c1OC	101% (inactive)
CCN(CC(=O)NC(=O)NCc1ccccc1)Cc1nc2ccccc2c(=O)[nH]1	98.5% (inactive)
COc1cccc(-n2c(SCC(=O)NC3CCS(=O)(=O)C3)nc3ccccc3c2=O)c1 (configuration not stated)	109% (inactive)
Cc1ccc(C2(C)NC(=O)N(CC(=O)N3CC(=O)Nc4ccccc43)C2=O)cc1 (configuration not stated)	95% (inactive)
Cc1cc(OCC(=O)Nc2c(C)n(C)n(-c3ccccc3)c2=O)ccc1[N+](=O)[O-]	112% (inactive)
CCOc1ccc(CN(C)C(=O)c2ccc(=O)[nH]c2)cc1	104% (inactive)
O=C(O)c1cc(S(=O)(=O)NC2CCCc3ccccc32)ccc1O (configuration not stated)	232% [may fluoresce violet] (active)
CCOCCn1c(C(C)C)nc2ccccc21	94.3% (inactive)
COc1ccc(O[C@H]2C=C[C@@H](c3ccccc3)O[C@@H]2CO/N=C/C[C@@H]2C=C[C@H](OC(C)=O)[C@@H](COC(C)=O)O2)cc1	90% (inactive)
COCCNC(=O)C(c1ccc(C)cc1)N(C(=O)CCC(=O)Nc1ccccn1)c1cccc(C)c1 (configuration not stated)	107% (inactive)
O=C(C1Cc2ccccc2CN1C(=O)c1ccco1)N1CCN(c2ccccc2)CC1 (configuration not stated)	93.4% (inactive)
